Only some compounds are listed: those with a hit (about 5.7% of all), similar ones and a draw of the others.
GLP-1R agonist: GLP-1 receptor (human) agonism. hit rate 0.007% among 380,000. P43220. HEK293 GLP-1R CRE-luciferase, luminescence, 4-6 h; cells express a hypersensitive GLP-1R form. Potency, µM (highest dose often 45.6 µM), usual class: activators. AID 624172
Target sequence (P43220 whole entry, looked up): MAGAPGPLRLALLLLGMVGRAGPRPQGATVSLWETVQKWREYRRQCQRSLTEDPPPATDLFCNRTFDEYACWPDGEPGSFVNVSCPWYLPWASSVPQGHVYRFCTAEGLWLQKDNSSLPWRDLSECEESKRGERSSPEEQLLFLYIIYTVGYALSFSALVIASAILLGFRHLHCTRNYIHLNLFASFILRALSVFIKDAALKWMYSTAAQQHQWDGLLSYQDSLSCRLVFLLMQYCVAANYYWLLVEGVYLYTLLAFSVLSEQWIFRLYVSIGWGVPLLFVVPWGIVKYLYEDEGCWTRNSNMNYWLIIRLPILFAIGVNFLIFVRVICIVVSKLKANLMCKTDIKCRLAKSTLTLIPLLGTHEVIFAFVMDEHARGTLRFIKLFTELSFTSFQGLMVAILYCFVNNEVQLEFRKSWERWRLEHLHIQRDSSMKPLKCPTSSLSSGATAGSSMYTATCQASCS
GLP1R inv ag: inverse agonists of human GLP-1 receptor; HEK293 GLP-1R CRE-luciferase, luminescence, 24 h; GLP-1R form is constitutively active; Potency, µM (top dose mostly 38.3 µM), hits mostly inhibitors; hit rate 1.6% among 410,000; AID 624417; also: nearly all actives have a fitted effect of over 55% in size
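Constitutively active GLP-1R drives a cAMP-responsive luciferase in stably transfected HEK293 cells; test compounds are added after overnight (12 h) attachment and left 24 hr, and signal loss in luminescence marks inhibition.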
D3 antag: antagonists of human D3 dopamine receptor; D3R cells, DiscoveRx beta-arrestin luminescence, antagonist mode; active compounds read low; hit rate 2.5% among 360,000; max response, negative = inhibition, %; AID 652054; P35462; in the data active = max response below about -50%; inconclusive = no clear call, values can overlap the other calls
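Cells plated overnight at 1500 cells/well, then exposed to library compounds with dopamine controls for 90 minutes at 37 degrees C. DiscoveRx reagent added for 30–60 minutes at room temperature; luminescence read, quantitative HTS format.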
ClpP mod: qHTS Assay for Activators of ClpP; ATP-dependent Clp protease proteolytic subunit (Bacillus subtilis (strain 168)), P80244; purified B. subtilis ClpP, FRET peptide cleavage, 20 min; Potency, µM (doses to about 57.5 µM); hit rate 1.9% among 340,000; AID 651965, 2013; active = well fitted falling curve with a large enough effect; inconclusive = small, poorly fitted or top-dose-only effect; inactive = no such curve, though single readings can be large or run the other way; also: the source files actives as falling curves though it sought activators and does not explain the sign; nearly all actives have a fitted effect of over 65% in size
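Purified B. subtilis ClpP, 10 microg/mL final in Tris/HCl pH8 with KCl, BSA, glycerol and Tween-20, cleaved an Abz/nitrotyrosine-quenched decapeptide. Fluorescence (ex 320, em 430) was read at 0 and 20 min at room temperature. Delta was normalized to 5.8 microM ADEP and DMSO/no-enzyme controls.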
D3 ag: activates the human D3 dopamine receptor; D3R DiscoveRx beta-arrestin cells, luminescence, 90 min; AID 652048; P35462; max activation, %; hit rate 0.58% among 410,000; in the data active = max activation above about 30%
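Agonist-mode cell screen: cells plated at 1500/well and incubated overnight at 37 °C, then exposed to library compounds for 90 min at 37 °C. Detection reagent was added for 30–60 min at room temperature, and luminescence was read.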
HEK293 tox: cytotoxicity counter-screen for GLP-1 receptor inverse agonists; HEK293 cAMP-luciferase reporter cells, luminescence, 24 h; Potency, µM (doses to about 38.3 µM), actives largely listed as inhibitors; hit rate 0.13% among 410,000; AID 624418;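 also: loss of luciferase light is scored as toxicity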
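A 23 nL compound transfer followed 12 hours of cell culture at 37 deg C; exposure then lasted 24 hr. Luciferase assay detection reagent was dispensed and plates read for luminescence after a 12 min room-temperature wait.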
A number is an active result; . = inactive; ? = inconclusive; / = not tested or not shown; [ ] = dose if it differs, or a comment. Unless noted, calls follow the shape of the dose curve; as a rule, active = well fitted curve in the direction sought with a large enough effect; inconclusive = small, poorly fitted or top-dose-only effect, or another doubt; inactive = no such curve, though single readings can be large; an effect the other way counts as inactive or inconclusive.

SMILES	GLP-1R agonist	GLP1R inv ag	D3 antag	ClpP mod	D3 ag	HEK293 tox
Cc1cc(NC(=O)c2cc(-c3ccc(C)s3)nc3ccccc23)no1	.	.	.	.	.	.
O=C(Oc1c(-c2ccccc2)c(=O)n2c3c(cccc13)CC2)c1ccc(Cl)cc1	.	.	.	/	.	.
O=S(=O)(O)c1ccc(N=Nc2ccccc2)cc1	.	.	.	/	.	.
OC(CNC1CCCC1)COc1ccccc1Br (stereo not drawn)	.	?	.	.	.	.
O=c1c2ccccc2nc2n1CCCN2	.	.	.	/	.	.
COc1cccc(-c2nc(-c3ccccn3)no2)c1OC	.	.	?	.	.	.
CC(=O)Nc1ccc(S(=O)(=O)NN=Cc2ccc(Cl)c(Cl)c2)cc1	.	?	-70.6	/	.	.
CC1CC(C)CN(CCCNC(=O)c2ccc3c(c2)N(Cc2ccccc2)C(=O)c2ccccc2S3=O)C1 (stereo not drawn)	.	?	-72.5	.	.	.
CC1CCCN(CCCNS(=O)(=O)c2cc(Br)cc3c2N(C(=O)C2CC2)CC3)C1 (stereo not drawn)	.	.	.	.	.	.
O=c1[nH]c2ccccc2n1C1CCCCC1	.	.	.	.	.	.
CCCNC(=O)C1(C)CCN(CCC(=O)c2ccc(Br)cc2)C1 (stereo not drawn)	.	.	.	.	.	.
CCOC(=O)c1sc2nc[nH]c(=O)c2c1C	.	.	.	31.6µM	.	.
O=[N+]([O-])c1ccc(/C=N/n2c(COc3ccccc3)n[nH]c2=S)cc1	.	.	-90	.	.	.
OCC1(Cc2ccccc2)CCN(Cc2cnc(-c3cccc4ccccc34)nc2)CC1	.	8.91µM	.	/	.	.
Cc1cccc(NC(=O)C2CCCN(S(=O)(=O)c3c(C)[nH]c(=O)[nH]c3=O)C2)c1C (stereo not drawn)	.	.	/	.	.	.
COc1ccc(C2c3c(n(C)c4ccccc34)C(=O)N2CC(=O)Nc2cccc(F)c2)cc1 (stereo not drawn)	/	?	/	?	.	.
CC(C)Cn1c(N)c(C(=O)COC(=O)/C=C/c2cccs2)c(=O)n(C)c1=O	.	?	.	/	33	.
O=[N+]([O-])c1ccc(/C=N/Nc2ncccc2[N+](=O)[O-])s1	.	?	.	/	.	1.1µM
Cc1noc(Cn2c(=O)c3cc4c(cc3n(CC(=O)Nc3ccccc3Br)c2=O)OCO4)n1	/	.	/	11.2µM	.	.
CCOC(=O)/C(C#N)=C1/SC(CC)C(=O)N1c1ccc(C)cc1 (stereo not drawn)	.	.	-57.2	.	.	.
Clc1ccc(-c2cc3ncc4c(n3n2)-c2ccccc2OC4)cc1	.	.	/	.	.	.
CC(=O)Nc1cccc2ccc(O)cc12	.	.	.	/	.	.
COc1ccc(NC(=O)c2cc3cc(OC)ccc3oc2=O)cc1	.	.	.	.	.	.
CC12CC3(C)CC(C)(C1)CC(C(=O)NCCc1ccc(S(N)(=O)=O)cc1)(C2)C3	.	?	.	.	.	.
COc1ccc2cc(CNCCOCCOCCNCc3ccc4cc(OC)ccc4c3)ccc2c1	.	?	?	.	.	4µM
CCOC(=O)c1cnc(N2CCN(c3cccc(C)c3C)CC2)c2ccccc12	/	.	/	.	.	.
O=C(/C=C/c1ccc2c(c1)OCO2)NCCCN1CCOCC1	.	.	.	16µM	.	.
CCN(CC)C(=O)CSc1nc2ncc(Br)cc2[nH]1	.	.	.	.	.	.

Source: PubChem BioAssay (National Center for Advancing Translational Sciences (NCATS))
